Measurements taken from PubChem BioAssay (NCATS).
*1 amine or outer side, *2 acyl side, *3 side chain or, on linkers, in order; H or OH if unused. Where a SMILES comes first, the peptide text is derived from it. Non-standard residues stand in square brackets, D forms with d. Residues, ends and D or L forms follow the SMILES beside them. Bridges are numbered along the chain shown (N, C = ends). Roman numbers before positions name the chains, in order. [ ]: non-standard residue; d: D form. ξ: configuration not given here. Actinocin(9to1) = Cc1c2oc3c(C)ccc(C(=O)[*:1])c3nc-2c(C(=O)[*:2])c(N)c1=O; Orn = NCCC[C@H](N)C(=O)O; ξNMeV = CNC(C(=O)O)C(C)C; ξV = CC(C)C(N)C(=O)O; Sar = CNCC(=O)O

Assay: qHTS profiling for inhibitors of Plasmodium falciparum (3D7) proliferation (AID 743322);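 note: infected erythrocytes exposed to compound for 72 h before lysis; 100% = DMSO vehicle wells and 0% = 0.29 µM artemisinin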
Conditions: P. falciparum 3D7 proliferation; at 28.7 µM (top of the series) unless noted
Summary of the method: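 Parasite DNA was quantified by SYBR Green I fluorescence (ex 485, em 535 nm) after overnight lysis in saponin/Triton buffer at room temperature. Cultures at 0.3% parasitemia and 2.5% hematocrit were first exposed to compound for 72 h at 37 C; signals were normalised to artemisinin (0.29 uM) and vehicle wells.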
`CCOc1cc2ncc(C#N)c(Nc3ccc(OCc4ccccn4)c(Cl)c3)c2cc1NC(=O)/C=C/CN(C)C` showed a remaining parasite growth % (stronger effect = lower value) of -0.375%.
Compound `Cc1c2oc3c(C)ccc(C(=O)N[C@@H]4C(=O)NC(C(C)C)C(=O)N5CCC[C@H]5C(=O)N(C)CC(=O)N(C)C(C(C)C)C(=O)O[C@@H]4C)c3nc-2c(C(=O)N[C@@H]2C(=O)NC(C(C)C)C(=O)N3CCC[C@H]3C(=O)N(C)CC(=O)N(C)C(C(C)C)C(=O)O[C@@H]2C)c(N)c1=O` (stereo not given in full) (I: T[ξV]P[Sar][ξNMeV] / II: T[ξV]P[Sar][ξNMeV]; ester I:1-I:C, II:1-II:C; linker I:N-II:N via Actinocin(9to1)) has a remaining parasite growth % (stronger effect = lower value) of -2.78%.
`O=c1cc(C2=CC=CC3Sc4ccccc4SC23)oc(N2CCOCC2)c1` (stereo not given) gave a remaining parasite growth % (stronger effect = lower value) of 90.9%.
In the case of `CCCCCCCCCCCCCCCCCCOP(=O)([O-])OC1CC[N+](C)(C)CC1`, the remaining parasite growth % (stronger effect = lower value) is reported as 98.6% [at 18.4 µM].
For `CCC1(Cc2ccc(N)cc2)CCC(=O)NC1=O` (stereo not given), the remaining parasite growth % (stronger effect = lower value) was 99.6% [at 57.5 µM].
In the case of `O=C(O)CC/C=C\CC[C@H]1[C@@H](N2CCCCC2)[C@@H](O)C[C@@H]1OCc1ccc(-c2ccccc2)cc1`, the remaining parasite growth % (stronger effect = lower value) is reported as 58.6%.
Work on `CN1CCC(CN2c3ccccc3Sc3ccccc32)C1` (stereo not given) yielded a remaining parasite growth % (stronger effect = lower value) of 32.6%.
In the case of `CN(NC(=O)CC(=O)NN(C)C(=S)c1ccccc1)C(=S)c1ccccc1`, the remaining parasite growth % (stronger effect = lower value) is reported as 2.19% [at 57.5 µM].
With `CCCC(=O)O[C@]1(C(=O)CCl)[C@H](C)C[C@@H]2[C@H]3CCC4=CC(=O)C=C[C@]4(C)[C@@]3(F)C(=O)C[C@@]21C` the remaining parasite growth % (stronger effect = lower value) was 0.271%.
`CC(NC(=O)Cc1cc(F)cc(F)c1)C(=O)NC(C(=O)OC(C)(C)C)c1ccccc1` (stereo not given) gave a remaining parasite growth % (stronger effect = lower value) of 103%.
Work on `CC[C@@H](C(=O)O)C1CC[C@H](C)C([C@@H](C)[C@H](O)[C@H](C)C(=O)[C@H](CC)C2O[C@]3(C=C[C@@H](O)[C@]4(CC[C@@](C)(C5CC[C@](O)(CC)[C@H](C)O5)O4)O3)[C@H](C)C[C@@H]2C)O1` (stereo not given in full) yielded a remaining parasite growth % (stronger effect = lower value) of -3.05%.
Compound `C[C@@H]1CCC2[C@@H](C)[C@@H](O)O[C@@H]3O[C@@]4(C)CC[C@@H]1[C@@]23OO4` (stereo not given in full) has a remaining parasite growth % (stronger effect = lower value) of -0.537%.
Work on `C[C@@H]1CCN(C(=O)CC#N)C[C@@H]1N(C)c1ncnc2[nH]ccc12` yielded a remaining parasite growth % (stronger effect = lower value) of 95.6%.
Work on `CNC1CCN(C(Cc2cccc(-c3ccncc3)c2)C(=O)c2sc3c(F)ccc(F)c3c2Cl)CC1` (stereo not given) yielded a remaining parasite growth % (stronger effect = lower value) of 0.218%.
Work on `COC(=O)C1=C(C)NC(C)=C(C(=O)OCCCN2CCC(c3ccccc3)(c3ccccc3)CC2)[C@H]1c1cccc([N+](=O)[O-])c1` yielded a remaining parasite growth % (stronger effect = lower value) of -1.45%.
`CC(C)C[C@@H]1NC(=O)[C@H](CCCN)NC(=O)[C@H](C(C)C)NC(=O)[C@@H]2CCCN2C(=O)[C@@H](Cc2ccccc2)NC(=O)[C@H](CC(C)C)NC(=O)[C@H](CCCN)NC(=O)[C@H](C(C)C)NC(=O)[C@@H]2CCCN2C(=O)[C@@H](Cc2ccccc2)NC1=O` (cyclo(V[Orn]L[dF]PV[Orn]L[dF]P)) showed a remaining parasite growth % (stronger effect = lower value) of -2.61%.
For `CCC1(O)CC2CN(CCc3c([nH]c4ccccc34)[C@@](C(=O)OC)(c3cc4c(cc3OC)N(C=O)[C@H]3[C@](O)(C(=O)OC)[C@H](OC(C)=O)[C@]5(CC)C=CCN6CC[C@]43[C@@H]65)C2)C1` (stereo not given in full), the remaining parasite growth % (stronger effect = lower value) was 8.01%.
Work on `Cc1nnc(C(C)C)n1C1CC2CCC(C1)N2CC[C@H](NC(=O)C1CCC(F)(F)CC1)c1ccccc1` (stereo not given in full) yielded a remaining parasite growth % (stronger effect = lower value) of 111%.
With `CCN(CC)Cc1cc(Nc2ccnc3cc(Cl)ccc23)ccc1O` the remaining parasite growth % (stronger effect = lower value) was 1.29% [at 9.63 µM].
Work on `NC(=O)Nc1cc(-c2ccc(CN3CCOCC3)c(F)c2)sc1C(=O)N[C@H]1CCCNC1` yielded a remaining parasite growth % (stronger effect = lower value) of 3.88%.
